The text below walks through data of PubChem BioAssay (NCI).

Holding throughout (assay): NCI-60 one-dose screen, 48 h (100 = growth as untreated, 0 = no growth, -100 = all killed)
Common to all, as to details: 10 µM unless noted

Assay [1] has as its system SK-MEL-2 melanoma.
Assay [2] has as its system EKVX NSCLC.
The subject of assay [3] is SN12C renal.
The test system of assay [4] is UO-31 renal.
Assay [5] concerns TK-10 renal.
Assay [6] relates to ACHN renal.
The subject of assay [7] is A498 renal.
The subject of assay [8] is CCRF-CEM leukemia.
Assay [9] concerns MOLT-4 leukemia.
Assay [10] deals with SR leukemia.

This is part of a sample that, as a whole, favours compounds with a hit. Of some 83,000 tested, about 20% had one in any assay.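 Treatment: one concentration, 48 hours, 96-well format. Scoring: percent growth, with anything below 10 considered active.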 A number with no mark means an inactive call. The source made the active and inactive calls.

`NCCCn1c2c(c3cc(-c4ccn[nH]4)ccc3c1=O)C(=O)c1ccccc1-2`: the growth in assay [1] was 105%; in assay [2], 77%; in [3], 49.1%; in assay [4], 47.7%; in assay [5] it was 72.3%; in assay [6], 20.4%. Further, the growth in [7] was 72%; in assay [8], 16.5%; in assay [9], -9.41% (active); in [10], -2.64% (active).

In the case of `c1ccc2nc(N3CCOCC3)c(N3CCCCC3)nc2c1`, the growth in assay [1] was 95.2%; in assay [2] it was 97.7%; in [3], 96.2%; in assay [4], 77.2%; in assay [5] it was 98.8%; in [6], 103%. In addition, the growth in assay [7] is 78.3%; in [8], 93.6%; in assay [9], 95.6%; in assay [10], 90.2%.

As for `N#Cc1ccc(Oc2ccc3ccc(=O)oc3c2)cc1`, the growth in assay [1] is 135%; in [2] it was 110%; in assay [3], 105%; in [4], 99.1%; in [5] it was 116%; in assay [6], 98.2%. Besides, the growth in assay [7] is 99%; in assay [8] it was 101%; in assay [9], 100%; in [10], 82.9%.

Take `COc1cc(C2=NN(c3ccccc3)C(c3cccc(Nc4ccnc5cc(C(F)(F)F)ccc45)c3)C2)cc(OC)c1OC` (stereo not given): the growth is 86.6% in [1]; 85.2% in [2]; 97.1% in assay [3]; 61.4% in assay [4]; 78.2% in [5]; 95.2% in assay [6]. For the same compound, the growth in assay [7] was 89.9%; in [8], 84.1%; in [9] it was 65.3%; in [10], 56.9%.

For the compound `O=C(Nc1nc(-c2ccccc2)cs1)c1cc(-c2ccc(Br)cc2)nc2ccccc12`, the growth is 67% in assay [1]; 41.2% in assay [2]; 54.9% in assay [3]; 17.2% in assay [4]; 63.2% in assay [5]; 55.4% in assay [6]. Besides, the growth in assay [7] is -55.9% (active); in [8], 20.9%; in assay [9], 24%; in assay [10], 19.5%.

In the case of `O=C1c2ccccc2C(=O)c2c1oc1c2c(=O)[nH]c2ccc(Cl)cc21`, the growth is 31.8% in assay [1]; 15.2% in assay [2]; -26.3% (active) in assay [3]; -54.9% (active) in assay [4]; -42.1% (active) in assay [5]; -14.2% (active) in assay [6]. The growth in assay [7] is 80.4%; in assay [8], 29%; in assay [9], 18.4%; in [10] it was 33.7%.

Regarding `COC(=O)c1cc2c3c(cc(O)c2[nH]1)N(C(=O)C1Cc2cc(OC)c(OC)c(OC)c2N1)CC3CCl` (stereo not given), the growth in [1] was -43% (active); in [2], -31.5% (active); in [3] it was -88.9% (active); in [4], -97.8% (active); in assay [5], -89.5% (active); in assay [6], -56.1% (active). Moreover, the growth in assay [7] is -42.8% (active); in assay [8] it was 5.91% (active); in [9], -11.7% (active); in [10], 8.12% (active).

On to `Nc1n[nH]c2cccc(C#Cc3cccc(NC(=O)c4cc(N5CCOCC5)cc(C(F)(F)F)c4)c3)c12`, for which the growth was 0.377% (active) in [1]; 59.9% in [2]; 57.6% in assay [3]; 17.5% in assay [4]; 36.5% in assay [5]; 25.3% in assay [6]. The growth is -5.08% (active) in assay [7], 44.2% in assay [8], 30.4% in [9] and 43.5% in assay [10].

For the compound `COc1ccc(NC(=O)Nc2ccc(Nc3nc(C)cc(Nc4ccc(C)cc4)n3)cc2)cc1`, the growth in assay [1] was -61.9% (active); in assay [2], -70.9% (active); in assay [3] it was -71% (active); in [4] it was -90.5% (active); in assay [5], -95.9% (active); in assay [6] it was -99.6% (active). Further, the growth is 107% in assay [7], -7.9% (active) in assay [8], -35.3% (active) in assay [9] and -37.1% (active) in assay [10].

Consider `S=C(Nc1ccc(Cl)cc1)c1ccccn1`, for which the growth in assay [1] was 92.1%; in [2] it was 87.9%; in assay [3] it was 99.3%; in assay [4], 71.5%; in assay [5] it was 110%; in assay [6], 99%. Besides, the growth in assay [7] was 69.2%; in assay [8], 99.4%; in assay [9], 101%; in [10] it was 102%.

As to `Cc1cccc(C)c1Nc1nnc(-c2ccc(F)cc2)o1`, the growth was 105% in [1]; 104% in assay [2]; 105% in assay [3]; 88.8% in [4]; 105% in assay [5]; 100% in assay [6]. The growth in assay [7] is 103%; in assay [8], 100%; in [9] it was 110%; in assay [10] it was 119%.

In the case of `Cc1ccc(SC2c3ccc(C)cc3Oc3nc(N)c(C#N)c(N)c32)cc1` (stereo not given), the growth in [1] was 65.3%; in assay [2], 59.8%; in assay [3] it was 79.9%; in assay [4] it was 48.5%; in [5] it was 69.3%; in [6], 68.1%. In addition, the growth in assay [7] was 106%; in assay [8], 7.82% (active); in assay [9], 7.29% (active); in [10] it was -11.8% (active).

Regarding `N#CCNc1ccc(C(=O)O)cc1`, the growth was 108% in [1]; 104% in assay [2]; 103% in assay [3]; 101% in assay [4]; 97.4% in assay [5]; 111% in assay [6]. Besides, the growth is 106% in assay [7], 99.3% in assay [8], 96.3% in assay [9] and 99.2% in assay [10].
